# According to the supplement of paper PMC12282887:
# ± gives the standard deviation of the averaged measurements.
# Experiments:
# Assay in all cases: promoter activity interaction Z-score (Lux/OD deviation from empty-vector control); higher = stronger promoter induction by the compound
# [1] = system: E. coli BW25113 acrABp lux reporter
# Outline: (§1)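 E. coli BW25113 (wild type or marA, soxS or rob deletion) carrying low-copy luxCDABE promoter reporters grew in 40 µl LB Lennox in 384-well plates at 37°C. Each compound was tested at four 1:2 dilutions in biological duplicates. OD600 and luminescence were read every 30 min for 12 h. Areas were taken over 0–8 h (wild type) or 1–9 h (mutants), and wells below 10% of median growth area were removed. The score is the Z-transformed residual of growth-normalised luminescence fitted against the empty-vector control.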
# [2] = system: E. coli BW25113 micFp lux reporter
# Outline: as §1
# [3] = system: E. coli BW25113 ompFp lux reporter
# Outline: as §1
# [4] = system: E. coli BW25113 robp lux reporter
# Outline: as §1
# [5] = system: E. coli BW25113 soxSp lux reporter
# Outline: as §1
# [6] = system: E. coli BW25113 tolCp lux reporter
# Outline: as §1
# [7] = system: E. coli BW25113 marRABp lux reporter
# Outline: as §1
# [8] = 0.28 µg/ml, genetic background: wild type
# [9] = 0.28 µg/ml, genetic background: ΔmarA
# [10] = 0.28 µg/ml, genetic background: Δrob
# [11] = 0.28 µg/ml, genetic background: ΔsoxS
# [12] = 0.56 µg/ml, genetic background: wild type
# [13] = 0.56 µg/ml, genetic background: ΔmarA
# [14] = 0.56 µg/ml, genetic background: Δrob
# [15] = 0.56 µg/ml, genetic background: ΔsoxS
# [16] = 1.1 µg/ml, genetic background: wild type
# [17] = 1.1 µg/ml, genetic background: ΔmarA
# [18] = 1.1 µg/ml, genetic background: Δrob
# [19] = 1.1 µg/ml, genetic background: ΔsoxS
# [20] = 2.2 µg/ml, genetic background: wild type
# [21] = 3.7 µg/ml, genetic background: wild type
# [22] = 3.7 µg/ml, genetic background: ΔmarA
# [23] = 3.7 µg/ml, genetic background: Δrob
# [24] = 3.7 µg/ml, genetic background: ΔsoxS
# [25] = 7.5 µg/ml, genetic background: wild type
# [26] = 7.5 µg/ml, genetic background: ΔmarA
# [27] = 7.5 µg/ml, genetic background: Δrob
# [28] = 7.5 µg/ml, genetic background: ΔsoxS
# [29] = 15 µg/ml, genetic background: wild type
# [30] = 15 µg/ml, genetic background: ΔmarA
# [31] = 15 µg/ml, genetic background: Δrob
# [32] = 15 µg/ml, genetic background: ΔsoxS
smiles,measurement,setting,value
CC[C@H]1OC(=O)[C@H](C)[C@@H](O[C@H]2C[C@@](C)(OC)[C@@H](O)[C@H](C)O2)[C@H](C)[C@@H](O[C@@H]2O[C@H](C)C[C@H](N(C)C)[C@H]2O)[C@](C)(O)C[C@@H](C)CN(C)[C@H](C)[C@@H](O)[C@]1(C)O [Azithromycin],promoter activity interaction Z-score,[1]; [8],0.612 ± 0.28
same,promoter activity interaction Z-score,[1]; [9],-0.667 ± 0.48
same,promoter activity interaction Z-score,[1]; [10],0.324 ± 0.28
same,promoter activity interaction Z-score,[1]; [11],0.489 ± 0.8
same,promoter activity interaction Z-score,[1]; [12],1.13 ± 0.12
same,promoter activity interaction Z-score,[1]; [13],0.048 ± 0.66
same,promoter activity interaction Z-score,[1]; [14],2.23 ± 0.08
same,promoter activity interaction Z-score,[1]; [15],3.66 ± 1.6
same,promoter activity interaction Z-score,[1]; [16],4.08 ± 1
same,promoter activity interaction Z-score,[1]; [17],6.35 ± 6.2
same,promoter activity interaction Z-score,[1]; [18],3.65 ± 1.2
same,promoter activity interaction Z-score,[1]; [19],4.28 ± 1.8
same,promoter activity interaction Z-score,[1]; [20],7.14 ± 1.1
same,promoter activity interaction Z-score,[2]; [8],0.698 ± 0.19
same,promoter activity interaction Z-score,[2]; [9],-0.163 ± 0.0028
same,promoter activity interaction Z-score,[2]; [10],0.125 ± 0.087
same,promoter activity interaction Z-score,[2]; [11],0.248 ± 0.093
same,promoter activity interaction Z-score,[2]; [12],0.273 ± 0.86
same,promoter activity interaction Z-score,[2]; [13],-0.14 ± 0.018
same,promoter activity interaction Z-score,[2]; [14],0.558 ± 0.35
same,promoter activity interaction Z-score,[2]; [15],-0.483 ± 0.018
same,promoter activity interaction Z-score,[2]; [16],-0.839 ± 0.87
same,promoter activity interaction Z-score,[2]; [17],-0.439 ± 0.056
same,promoter activity interaction Z-score,[2]; [18],0.39 ± 0.33
same,promoter activity interaction Z-score,[2]; [19],-0.925 ± 0.18
same,promoter activity interaction Z-score,[2]; [20],-1.39
same,promoter activity interaction Z-score,[3]; [8],0.438 ± 0.0074
same,promoter activity interaction Z-score,[3]; [9],-0.225 ± 0.85
same,promoter activity interaction Z-score,[3]; [10],0.663 ± 0.29
same,promoter activity interaction Z-score,[3]; [11],0.266 ± 1.3
same,promoter activity interaction Z-score,[3]; [12],1.95 ± 0.52
same,promoter activity interaction Z-score,[3]; [13],1.13 ± 0.094
same,promoter activity interaction Z-score,[3]; [14],3.25 ± 1.9
same,promoter activity interaction Z-score,[3]; [15],2.77 ± 0.12
same,promoter activity interaction Z-score,[3]; [16],0.0139 ± 0.62
same,promoter activity interaction Z-score,[3]; [17],0.739 ± 3.3
same,promoter activity interaction Z-score,[3]; [18],-0.756 ± 0.22
same,promoter activity interaction Z-score,[3]; [19],3.18 ± 1.5
same,promoter activity interaction Z-score,[4]; [8],-0.606 ± 0.46
same,promoter activity interaction Z-score,[4]; [9],-2.26 ± 0.22
same,promoter activity interaction Z-score,[4]; [10],-1.42 ± 0.052
same,promoter activity interaction Z-score,[4]; [11],-1.11 ± 0.5
same,promoter activity interaction Z-score,[4]; [12],-1.97 ± 0.83
same,promoter activity interaction Z-score,[4]; [13],-2.42 ± 0.28
same,promoter activity interaction Z-score,[4]; [14],-1.4 ± 0.26
same,promoter activity interaction Z-score,[4]; [15],-1.99 ± 0.19
same,promoter activity interaction Z-score,[4]; [16],-3.21 ± 1
same,promoter activity interaction Z-score,[4]; [17],-3.49 ± 0.67
same,promoter activity interaction Z-score,[4]; [18],-2.09 ± 0.15
same,promoter activity interaction Z-score,[4]; [19],-2.73 ± 0.21
same,promoter activity interaction Z-score,[4]; [20],-3.03
same,promoter activity interaction Z-score,[5]; [8],0.146 ± 0.018
same,promoter activity interaction Z-score,[5]; [9],-0.132 ± 0.027
same,promoter activity interaction Z-score,[5]; [10],0.101 ± 0.33
same,promoter activity interaction Z-score,[5]; [11],0.569 ± 0.9
same,promoter activity interaction Z-score,[5]; [12],0.342 ± 0.019
same,promoter activity interaction Z-score,[5]; [13],-0.134 ± 0.052
same,promoter activity interaction Z-score,[5]; [14],0.401 ± 0.02
same,promoter activity interaction Z-score,[5]; [15],1.917 ± 0.018
same,promoter activity interaction Z-score,[5]; [16],2.27 ± 0.33
same,promoter activity interaction Z-score,[5]; [17],1.16 ± 0.1
same,promoter activity interaction Z-score,[5]; [18],1.69 ± 0.21
same,promoter activity interaction Z-score,[5]; [19],2.06 ± 0.22
same,promoter activity interaction Z-score,[5]; [20],2.59 ± 1.8
same,promoter activity interaction Z-score,[6]; [8],1.23 ± 0.81
same,promoter activity interaction Z-score,[6]; [9],0.138 ± 0.034
same,promoter activity interaction Z-score,[6]; [10],0.66 ± 0.69
same,promoter activity interaction Z-score,[6]; [11],2.05 ± 0.54
same,promoter activity interaction Z-score,[6]; [12],1.21 ± 1.3
same,promoter activity interaction Z-score,[6]; [13],0.283 ± 0.058
same,promoter activity interaction Z-score,[6]; [14],1.89 ± 0.14
same,promoter activity interaction Z-score,[6]; [15],2.57 ± 1.3
same,promoter activity interaction Z-score,[6]; [16],3.44 ± 0.47
same,promoter activity interaction Z-score,[6]; [17],1.58 ± 1.8
same,promoter activity interaction Z-score,[6]; [18],4.99 ± 0.58
same,promoter activity interaction Z-score,[6]; [19],4.53 ± 2
same,promoter activity interaction Z-score,[6]; [20],5.2 ± 2.8
CC[C@H]1OC(=O)[C@H](C)[C@@H](O[C@H]2C[C@@](C)(OC)[C@@H](O)[C@H](C)O2)[C@H](C)[C@@H](O[C@@H]2O[C@H](C)C[C@H](N(C)C)[C@H]2O)[C@](C)(OC)C[C@@H](C)C(=O)[C@H](C)[C@@H](O)[C@]1(C)O [Clarithromycin],promoter activity interaction Z-score,[1]; [21],2.75 ± 0.78
same,promoter activity interaction Z-score,[1]; [22],-0.666 ± 0.051
same,promoter activity interaction Z-score,[1]; [23],2.53 ± 0.28
same,promoter activity interaction Z-score,[1]; [24],3.99 ± 2.9
same,promoter activity interaction Z-score,[1]; [25],4.86 ± 2
same,promoter activity interaction Z-score,[1]; [26],0.0124 ± 0.014
same,promoter activity interaction Z-score,[1]; [27],3.88 ± 1.1
same,promoter activity interaction Z-score,[1]; [28],5.27 ± 0.95
same,promoter activity interaction Z-score,[1]; [29],6.01 ± 2.6
same,promoter activity interaction Z-score,[1]; [30],5.11
same,promoter activity interaction Z-score,[1]; [31],8.62 ± 0.52
same,promoter activity interaction Z-score,[1]; [32],7.67 ± 6.7
same,promoter activity interaction Z-score,[7]; [21],2.9 ± 0.24
same,promoter activity interaction Z-score,[7]; [22],2.02 ± 0.13
same,promoter activity interaction Z-score,[7]; [23],1.54 ± 0.29
same,promoter activity interaction Z-score,[7]; [24],2.44 ± 1
same,promoter activity interaction Z-score,[7]; [25],3.84 ± 0.18
same,promoter activity interaction Z-score,[7]; [26],2.58 ± 0.055
same,promoter activity interaction Z-score,[7]; [27],2.57 ± 1.6
same,promoter activity interaction Z-score,[7]; [28],4.77 ± 2.4
same,promoter activity interaction Z-score,[7]; [29],2.6 ± 3
same,promoter activity interaction Z-score,[7]; [30],3.84
same,promoter activity interaction Z-score,[7]; [31],4.65 ± 1.9
same,promoter activity interaction Z-score,[7]; [32],7.29 ± 0.54
same,promoter activity interaction Z-score,[2]; [21],0.345 ± 0.84
same,promoter activity interaction Z-score,[2]; [22],-0.264 ± 0.18
same,promoter activity interaction Z-score,[2]; [23],0.13 ± 0.36
same,promoter activity interaction Z-score,[2]; [24],0.346 ± 0.31
same,promoter activity interaction Z-score,[2]; [25],-0.0809 ± 0.56
same,promoter activity interaction Z-score,[2]; [26],-0.345 ± 0.18
same,promoter activity interaction Z-score,[2]; [27],0.0824 ± 0.022
same,promoter activity interaction Z-score,[2]; [28],-0.272 ± 0.94
same,promoter activity interaction Z-score,[2]; [29],-2.17 ± 0.33
same,promoter activity interaction Z-score,[2]; [30],-0.213 ± 0.3
same,promoter activity interaction Z-score,[2]; [31],-0.078 ± 0.014
same,promoter activity interaction Z-score,[3]; [21],4.02 ± 1.8
same,promoter activity interaction Z-score,[3]; [22],2.83 ± 2.5
same,promoter activity interaction Z-score,[3]; [23],3.22 ± 1.5
same,promoter activity interaction Z-score,[3]; [24],4.01 ± 1.6
same,promoter activity interaction Z-score,[3]; [25],4.44 ± 2.9
same,promoter activity interaction Z-score,[3]; [26],4.37 ± 4.9
same,promoter activity interaction Z-score,[3]; [27],3.77 ± 4.2
same,promoter activity interaction Z-score,[3]; [28],3.43 ± 1.9
same,promoter activity interaction Z-score,[3]; [29],-0.0263 ± 3.9
same,promoter activity interaction Z-score,[3]; [31],-0.772
same,promoter activity interaction Z-score,[3]; [32],-2.44
same,promoter activity interaction Z-score,[4]; [21],-1.9 ± 0.13
same,promoter activity interaction Z-score,[4]; [22],-2.77 ± 0.23
same,promoter activity interaction Z-score,[4]; [23],-1.66 ± 0.048
same,promoter activity interaction Z-score,[4]; [24],-2.35 ± 0.33
same,promoter activity interaction Z-score,[4]; [25],-2.21 ± 0.12
same,promoter activity interaction Z-score,[4]; [26],-2.09 ± 0.24
same,promoter activity interaction Z-score,[4]; [27],-2.11 ± 0.083
same,promoter activity interaction Z-score,[4]; [28],-1.66 ± 0.9
same,promoter activity interaction Z-score,[4]; [29],-4.75 ± 0.23
same,promoter activity interaction Z-score,[4]; [30],-0.357 ± 0.99
same,promoter activity interaction Z-score,[4]; [31],-1.4
same,promoter activity interaction Z-score,[5]; [21],0.201 ± 0.071
same,promoter activity interaction Z-score,[5]; [22],0.637 ± 0.17
same,promoter activity interaction Z-score,[5]; [23],0.258 ± 0.11
same,promoter activity interaction Z-score,[5]; [24],3.14 ± 1.1
same,promoter activity interaction Z-score,[5]; [25],1.35 ± 0.47
same,promoter activity interaction Z-score,[5]; [26],1.62 ± 0.14
same,promoter activity interaction Z-score,[5]; [27],1.1974 ± 0.00038
same,promoter activity interaction Z-score,[5]; [28],3.99 ± 0.81
same,promoter activity interaction Z-score,[5]; [29],0.664 ± 0.51
same,promoter activity interaction Z-score,[5]; [30],2.07 ± 0.33
same,promoter activity interaction Z-score,[5]; [31],1.44 ± 0.33
same,promoter activity interaction Z-score,[5]; [32],1.96
same,promoter activity interaction Z-score,[6]; [21],1.16 ± 0.087
same,promoter activity interaction Z-score,[6]; [22],0.114 ± 1.9
same,promoter activity interaction Z-score,[6]; [23],0.468 ± 0.18
same,promoter activity interaction Z-score,[6]; [24],2.16 ± 2.1
same,promoter activity interaction Z-score,[6]; [25],3.8 ± 1.3
same,promoter activity interaction Z-score,[6]; [26],1.91 ± 0.99
same,promoter activity interaction Z-score,[6]; [27],1.62 ± 0.65
same,promoter activity interaction Z-score,[6]; [28],3.3 ± 1.4
same,promoter activity interaction Z-score,[6]; [29],0.0472 ± 0.77
same,promoter activity interaction Z-score,[6]; [30],0.874 ± 2.2
same,promoter activity interaction Z-score,[6]; [31],1.26 ± 0.65
same,promoter activity interaction Z-score,[6]; [32],3.6044 ± 0.00012
